In all, about 48,000 compounds went through this assay and about 160 (0.33%) were called active. The list comes from a sample in which actives are over-represented; it also holds similar structures and randomly drawn compounds. Values without a mark were called inactive.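 Rule for the calls: active = survival measured by cellular ATP above 50% at 15 µg/ml in the first screen; inactive = the rest.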

The experiment in a line: protection against thapsigargin ER stress killing – CSM14.1 cells, ATP luminescence, primary screen (AID 1010).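 Note: cell death triggered by about 15 µM thapsigargin; ATP read 24 h after thapsigargin was added; plate controls were thapsigargin with DMSO for no effect and DMSO without thapsigargin for full effect.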 Conditions: CSM14.1 thapsigargin ER stress survival, stronger effect = higher value, screened at 15 µg/mL (by protocol).
On to `O=C(Nc1nc(-c2ccc3ccccc3c2)cs1)c1ccc(Cl)cc1[N+](=O)[O-]`, for which the relative survival (cellular ATP) was 2%.

Turning to `COc1cc(OC)cc(C(=O)N2CCN(C)CC2)c1`, the relative survival (cellular ATP) is 4.1%.

Consider `O=C1CCCC2=C1C(c1ccc(Cl)cc1)Nc1ccc(C(=O)c3ccccc3)cc1N2` (centres undefined), for which the relative survival (cellular ATP) is 72.5% (active).

Regarding `COc1ccc(C2CC(=O)C3=C(C2)Nc2ccccc2NC3c2ccc(SC)cc2)cc1` (centres undefined), the relative survival (cellular ATP) was 7.4%.

Take `CCOc1cc(C=C2C(=O)c3ccccc3C2=O)ccc1OCc1ccc(Cl)cc1Cl`: the relative survival (cellular ATP) is 11.4%.

Take `CN(C)c1cccc(C(=O)N2CCN(c3cccc(Cl)c3)CC2)c1`: the relative survival (cellular ATP) was -2.8%.

As for `NS(=O)(=O)c1ccc(CCNC(=O)c2cccs2)cc1`, the relative survival (cellular ATP) was -2.4%.

Consider `O=C(CCN1C(=O)c2cccc3cccc(c23)C1=O)OCCCc1ccncc1`, for which the relative survival (cellular ATP) was 5.7%.

Take `N#Cc1ccc(/C=N/Nc2nc(-c3ccccc3)cs2)cc1`: the relative survival (cellular ATP) is 5.1%.

As to `COc1ccccc1CC(=O)Nc1ccc(F)cc1F`, the relative survival (cellular ATP) is 6.1%.

As for `C=CCOc1cccc(/C=N/NS(=O)(=O)c2ccc(Cl)cc2)c1`, the relative survival (cellular ATP) was 3.1%.

As to `O=C(O)c1ccccc1C(=O)N1CCN(C(=O)c2ccccc2C(=O)O)CC1`, the relative survival (cellular ATP) is -0.9%.

As for `CC(C)(C)CC(C)(C)NC(=O)CSc1nc2ccccc2[nH]1`, the relative survival (cellular ATP) is 12.7%.

For `CCCCS(=O)(=O)CC(O)COc1ccccc1` (centres undefined), the relative survival (cellular ATP) was 10.3%.

On to `CCOc1cc(C2NC(=S)NC(C)=C2C(=O)Nc2ccccc2C)ccc1O` (centres undefined), for which the relative survival (cellular ATP) is -0.3%.

As for `CC(=O)N1C(=O)c2cccc3cccc1c23`, the relative survival (cellular ATP) was 17.3%.

In the case of `CC(C)=N/N=C1/NC(=O)C(CC(=O)Nc2ccc(C)c(C)c2)S1` (centres undefined), the relative survival (cellular ATP) was 2%.

For `Cc1ccccc1NC(=S)N1CCN(c2cccc(Cl)c2)CC1`, the relative survival (cellular ATP) was 6.6%.

As for `COc1cccc(OCCCCOc2ccccc2OC)c1`, the relative survival (cellular ATP) was 6%.

With `O=C(Nc1cccc(Br)c1)c1ccc(N2C(=O)c3cccnc3C2=O)cc1`, the relative survival (cellular ATP) is 4.6%.

For `COc1ccc(/C(O)=C2/C(=O)C(=O)N(CCCCCC(=O)O)C2c2ccccc2)cc1` (centres undefined), the relative survival (cellular ATP) is 2.4%.

For the compound `CC(=O)Nc1ccccc1NC(=O)COc1ccc(C)cc1C`, the relative survival (cellular ATP) is 6.5%.

Regarding `C=CCc1c(C)nc(-c2ccccc2)nc1Nc1ccc(C(=O)O)cc1`, the relative survival (cellular ATP) was 0.2%.

Regarding `CONC(=O)c1ccc(C(=O)c2cc(OC)ccc2OC)cc1`, the relative survival (cellular ATP) was 6.5%.

On to `COc1ccc(C(=O)NC(N2CCCCC2)C(Cl)(Cl)Cl)cc1OC` (centres undefined), for which the relative survival (cellular ATP) was 3.6%.

For the compound `CN1C(=O)C(=Cc2cc(Br)c(O)c(I)c2)C(=O)N(C)C1=O`, the relative survival (cellular ATP) is -1%.

As for `COC(=O)C(NC(=O)CCC1CCCCC1)C12CC3CC(CC(C3)C1)C2` (centres undefined), the relative survival (cellular ATP) was 13.9%.

On to `COc1cccc(OCCOc2ccc(/C=C3/SC(=S)NC3=O)cc2OC)c1`, for which the relative survival (cellular ATP) was 10.2%.

With `Cn1cc(/C=C2/SC(=S)N(c3ccccc3)C2=O)c2ccccc21`, the relative survival (cellular ATP) is 6.8%.

For `Cc1ccc(-c2[nH]ncc2/C=N/NC(=O)c2ccc(Br)cc2)cc1`, the relative survival (cellular ATP) is 3.5%.

As to `Cc1ccc(NC(=O)CC2Nc3cc(C)c(C)cc3NC2=O)cc1` (centres undefined), the relative survival (cellular ATP) is 6.1%.

Consider `Cc1ccc(C(=O)Nc2ccc(Cl)cc2)o1`, for which the relative survival (cellular ATP) was 2.1%.

For the compound `COc1cc(OC)cc(C(=O)N/N=C(\C)CC(=O)Nc2ccccc2-c2ccccc2)c1`, the relative survival (cellular ATP) is 66% (active).

`CCCOc1ccc(/C=C2\C(=O)NN(c3ccccc3)C2=O)cc1OC`: the relative survival (cellular ATP) was 4.3%.

In the case of `COc1cc(C2Nc3ccc(C(=O)c4ccccc4)cc3NC3=C2C(=O)CCC3)cc(OC)c1OC` (centres undefined), the relative survival (cellular ATP) is -2.2%.

For the compound `COc1ccc(C(=O)Nc2sc3c(c2C(N)=O)CCCC3)cc1`, the relative survival (cellular ATP) is 13.7%.

For the compound `CCOC(=O)C(=Cc1ccc(-c2cccc(Cl)c2Cl)o1)C(=O)OCC`, the relative survival (cellular ATP) was 5.9%.

As for `O=c1[nH]c(=O)n(-c2ccc(Cl)cc2)c(O)c1/C=C1/C=CC=N1`, the relative survival (cellular ATP) was 64.8% (active).

For the compound `COc1ccc(C2CC(=O)C3=C(C2)Nc2ccccc2NC3c2cccc(Cl)c2)cc1` (centres undefined), the relative survival (cellular ATP) is 6.7%.

For `CCN(C(=O)c1sc(NC(=O)c2ccc(Cl)cc2)c(C#N)c1C)C1CCCCC1`, the relative survival (cellular ATP) is 2.3%.

On to `Oc1c(/C=C2/C=Nc3ccccc32)sc(=S)n1Cc1ccccc1`, for which the relative survival (cellular ATP) was 11%.

Take `CC1=C(C(=O)Nc2ccccc2)C(c2ccc3c(c2)OCO3)NC(=S)N1` (centres undefined): the relative survival (cellular ATP) was 10.1%.

Consider `C/C(CC(=O)Nc1cccc2ccccc12)=N\NC(=O)c1ccoc1C`, for which the relative survival (cellular ATP) was 5.7%.

For `C/C(Cn1nnc([N+](=O)[O-])n1)=N/NC(=O)Cc1ccccc1`, the relative survival (cellular ATP) was -8.3%.

For the compound `COc1ccc(CCN2C(=O)CC(Cc3ccc(Cl)cc3)C2=O)cc1OC` (centres undefined), the relative survival (cellular ATP) was 10.7%.

As to `CCOC(=O)CCc1c(C)nc2c(C)c(-c3ccc(C)cc3)[nH]n2c1=O`, the relative survival (cellular ATP) was 8.2%.

For `CCCCOC(=O)C1=C(C)NC2=C(C(=O)CC(c3ccccc3)C2)C1c1ccc(O)c([N+](=O)[O-])c1` (centres undefined), the relative survival (cellular ATP) was 3.8%.

In the case of `CCOCCOC(=O)c1ccc(NC(=O)c2ccccc2C)cc1`, the relative survival (cellular ATP) is 7.2%.

For the compound `COc1ccc(NC(=O)c2cccc(N3C(=O)c4ccc(C(=O)Nc5ccc(OC)cc5)cc4C3=O)c2)cc1`, the relative survival (cellular ATP) is 0.4%.

For the compound `CC(=O)c1c(-c2ccccc2)c2cc(C)ccc2[nH]c1=O`, the relative survival (cellular ATP) was -1.1%.

In the case of `COc1cc(/C=N/n2cnnc2)cc(Br)c1OCCOc1ccc(C(C)(C)C)cc1`, the relative survival (cellular ATP) is 6.5%.

Regarding `CCOC(=O)C1=NN(C(=O)c2ccc(Cl)cc2)C(O)(C(C)(C)C)C1` (centres undefined), the relative survival (cellular ATP) is 11.8%.

As to `OC1(C#Cc2ccccc2)CCN(Cc2ccccc2)CC1`, the relative survival (cellular ATP) was -6%.

In the case of `CCN1C(=O)/C(=C/c2ccc(NC(=O)c3ccc4ncccc4c3)cc2)SC1=S`, the relative survival (cellular ATP) was 8.8%.

Consider `CC1(C)Nc2ccc(OC(=O)c3ccccc3Br)cc2-c2c1ssc2=S`, for which the relative survival (cellular ATP) was -1%.

Turning to `O=C(Nc1cccc(F)c1)c1sc2ccccc2c1Cl`, the relative survival (cellular ATP) was 1.2%.

As to `CCN(CC)c1ccc(Nc2nc(-c3sc(C)nc3C)cs2)cc1`, the relative survival (cellular ATP) was 49.2%.

Regarding `COc1ccc(C2/C(=C(\O)c3ccc(F)cc3)C(=O)C(=O)N2c2nncs2)cc1` (centres undefined), the relative survival (cellular ATP) is -1.4%.

Consider `O=C1S/C(=C/c2ccccc2F)C(=O)N1CNc1ccccc1Br`, for which the relative survival (cellular ATP) is 2.5%.

As to `COc1ccc(C2CC(C(F)(F)F)n3nc(C(=O)NCCc4ccccc4)c(Cl)c3N2)cc1OC` (centres undefined), the relative survival (cellular ATP) was 2.7%.

For the compound `NS(=O)(=O)c1cccc(C(=O)Nc2ccc([N+](=O)[O-])cc2)c1`, the relative survival (cellular ATP) is 4.7%.

With `O=C(O)CCCNC(=O)c1ccccc1NC(=O)c1ccccc1`, the relative survival (cellular ATP) was 7.8%.

As to `COc1cc(NC(=O)c2cc(Cl)c(OC)c(Cl)c2)ccc1NC(=O)c1ccco1`, the relative survival (cellular ATP) was -1.3%.

Consider `O=C(NCc1cccnc1)c1cnn2c(C(F)(F)F)cc(-c3cccs3)nc12`, for which the relative survival (cellular ATP) is 2.5%.

Turning to `CCSc1nnc2c(n1)OC(c1ccc(-c3ccc(Cl)cc3)o1)Nc1ccccc1-2` (centres undefined), the relative survival (cellular ATP) is 4.5%.

Turning to `O=C(/C=C/c1ccccc1Cl)c1ccc(NC(=O)c2cccs2)cc1`, the relative survival (cellular ATP) was 1.3%.

With `CC(N=Cc1ccccc1O)C12CC3CC(CC(O)(C3)C1)C2` (centres undefined), the relative survival (cellular ATP) is -0.1%.

Take `CC1=C(C(=O)Nc2ccccc2)C(c2ccco2)N2C(=O)CSC2=N1` (centres undefined): the relative survival (cellular ATP) is 2.3%.

Take `CCOC1CC(c2ccccc2)=NN1c1ccccc1` (centres undefined): the relative survival (cellular ATP) is 2.7%.

As to `CC(=O)Oc1ccc2occ(C(=O)c3ccc(C)cc3)c2c1`, the relative survival (cellular ATP) is -6.1%.

On to `CSc1ccc(CN2CCN(C(=O)c3cccc(F)c3)CC2)cc1`, for which the relative survival (cellular ATP) is 7.7%.

Regarding `CCN1C(=O)/C(=C\c2ccc(OC)c([N+](=O)[O-])c2)C(C(=O)OC)=C1C`, the relative survival (cellular ATP) is 11.8%.

With `CC1=C(C#N)c2nc(N)c(C#N)c(C)c2/C1=C/c1ccc(-c2cccc(Cl)c2Cl)o1`, the relative survival (cellular ATP) was -6.8%.

Consider `O=C1C(=O)N(Cc2ccccc2)C(c2ccc(F)cc2)/C1=C(/O)c1ccccc1` (centres undefined), for which the relative survival (cellular ATP) is 6.2%.

Consider `COc1ccc(N2C(=O)/C(=C/c3cc(C)n(-c4ccc([N+](=O)[O-])cc4)c3C)C(=O)NC2=S)cc1`, for which the relative survival (cellular ATP) is -5.8%.

Take `COc1cccc(/C=N/N2CCN(Cc3ccc(Cl)cc3)CC2)c1`: the relative survival (cellular ATP) is -4.1%.

For `COC(=O)C1=CNC=C(C(=O)OC)C1c1cc(C)ccc1C`, the relative survival (cellular ATP) was 10%.

In the case of `COCCCNC(=O)c1ccccc1C`, the relative survival (cellular ATP) is 0.6%.

As for `O=C(COc1ccccc1)Nc1cccc(NC(=O)c2ccco2)c1`, the relative survival (cellular ATP) was 9%.

As to `CCOc1cc(OCC)cc(C(=O)Nc2cc3nn(-c4ccc(OC)cc4)nc3cc2C)c1`, the relative survival (cellular ATP) was 4.3%.

On to `CSCCOC(=O)COc1ccc(/C=N/NC(=O)c2ccc(CN3CCOCC3)cc2)cc1`, for which the relative survival (cellular ATP) was 9.5%.

On to `CN(C)CCOC(=O)CCN1C(=O)/C(=C/c2ccc(Cl)cc2Cl)SC1=S`, for which the relative survival (cellular ATP) was -20.4%.

With `COc1cc(OC)c(C2NC(=S)NC(C)=C2C(=O)Nc2ccc(Cl)cc2)cc1OC` (centres undefined), the relative survival (cellular ATP) was 7.2%.

On to `CCOc1c(Br)cc(/C=C2/C(=O)NN(c3ccccc3)C2=O)cc1OC`, for which the relative survival (cellular ATP) is 5%.

As to `O=C(NC(NC(=S)N1CCOCC1)C(Cl)(Cl)Cl)c1cccc([N+](=O)[O-])c1` (centres undefined), the relative survival (cellular ATP) was 0.9%.

`COc1ccc(Br)cc1-c1nc2nnc(C)n2[nH]1`: the relative survival (cellular ATP) is 7.4%.

For `COc1ccc(NC2SC(=O)NC2=O)cc1` (centres undefined), the relative survival (cellular ATP) is 11.7%.

Regarding `O=C(c1ccc(C#CC2(O)CCCCC2)cc1)N1CCN(c2ccccc2Cl)CC1`, the relative survival (cellular ATP) is 94.4% (active).

For the compound `COc1ccc(C2CC(=O)C3=C(C2)Nc2ccccc2NC3c2cc3c(cc2[N+](=O)[O-])OCO3)cc1` (centres undefined), the relative survival (cellular ATP) was -4.3%.

The values above are taken from PubChem BioAssay AID1010 (Sanford-Burnham Center for Chemical Genomics, 2008).
